According to PubChem BioAssay AID493030 (The Scripps Research Institute Molecular Screening Center, 2011):
About 1,500 (65%) of roughly 2,300 compounds were called active. The set was probably picked from earlier hits. Only a sample is shown. Unmarked numbers belong to inactive results.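 How the source made its calls: active means mean inhibition over three repeats above a set limit taken from the earlier primary screen (cut at about 30% in these data); inactive means the rest.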

target: Platelet-activating factor acetylhydrolase 2, cytoplasmic (Homo sapiens) (UniProt Q99487); test: inhibition of cytoplasmic PAF acetylhydrolase 2 – biochemical, fluorescence polarization, human, confirmation (AID 493030); settings: recombinant PAFAH2, FP-rhodamine activity probe, at 3.39 µM, stronger effect = higher value;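 further: inhibitor blocks binding of rhodamine activity probe so polarization falls; 0% = enzyme with DMSO and 100% = wells lacking PAFAH2 protein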

| SMILES | inhibition |
| --- | --- |
| Cc1cc(C(=O)COC(=O)C2CC2)c(C)n1-c1ccc(F)cc1 | 36.1% (active) |
| O=C(COC(=O)c1ccc2c(c1)OCCO2)NCc1ccccc1Cl | 78.9% (active) |
| O=C(COC(=O)c1ccc([N+](=O)[O-])o1)NC12CC3CC(CC(C3)C1)C2 | 46.4% (active) |
| CC(C)c1ccc(NC(=O)COC(=O)c2ccc(CN3CCCC3=O)cc2)cc1 | 66.8% (active) |
| COc1cc(/C=C/C(=O)OCC(=O)Nc2cccc(Oc3ccccc3)c2)ccc1O | 61.8% (active) |
| O=C(COC(=O)c1cccs1)Nc1ccccc1Cl | 55.6% (active) |
| Cc1ccc(NC(=O)COC(=O)C2C3CC4OC(=O)C2C4C3)cc1Cl (stereo not drawn) | 76% (active) |
| CC(=O)Oc1ccc(-c2nc3c(C)cccc3c(=O)o2)cc1 | 23.6% |
| CN(C)S(=O)(=O)c1cccc(NC(=O)COC(=O)/C=C/c2cccs2)c1 | 58.5% (active) |
| COc1cc(NC(=O)COC(=O)c2ccc([N+](=O)[O-])s2)cc(OC)c1OC | 35.9% (active) |
| COCCNC(=O)/C(C#N)=C/c1cccc(OCc2ccccc2)c1 | 12% |
| O=C(COC(=O)c1ccc2ncsc2c1)Nc1ccc(Cl)cc1 | 76.2% (active) |
| COc1ccccc1CNC(=O)COC(=O)c1sc(C)nc1C | 21% |
| CCC(C)C(NC(=O)C1CCC(=O)N1C(=O)OCc1ccccc1)C(=O)NC(C(=O)N1CCCC1C(N)=O)C(C)CC (stereo not drawn) | 40.4% (active) |
| COc1ccc(C2=NN(c3nc4ccccc4s3)C(=O)C2)cc1 | 46.9% (active) |
| COc1ccc(/C=C/C(=O)OCC(=O)Nc2cccc(Oc3ccccc3)c2)c(OC)c1 | 34.4% (active) |
| COc1ccc(S(=O)(=O)N2CCOCC2)cc1NC(=O)Cc1c(F)cccc1Cl | 24.1% |
| Cc1ccc2c(=O)oc(N(C)C)nc2c1 | 38.2% (active) |
| Cc1cccc(C(=O)OCC(=O)Nc2ccc(F)cc2)c1 | 81.4% (active) |
| CCn1c(/C=N/NC(=O)c2ccc(OC)cc2)nc2ccccc21 | 6.41% |
| O=c1oc(/C=C/c2ccccc2)nc2ccccc12 | 79.7% (active) |
| O=C(COC(=O)c1ccc(F)cc1)Nc1ccc2c(c1)OCO2 | 72.8% (active) |
| Cc1ccc(C(=O)OCC(=O)Nc2ccc(Cl)cn2)cc1S(=O)(=O)N1CCOCC1 | 54.4% (active) |
| O=c1oc(-c2ccccc2NS(=O)(=O)c2ccc(Cl)cc2)nc2ccccc12 | 76.7% (active) |
| O=C(Nc1nnc(SCc2ccccc2Cl)s1)c1cccc([N+](=O)[O-])c1 | 22.6% |

| SMILES | inhibition |
| --- | --- |
| COc1ccc(S(=O)(=O)N2CCOCC2)cc1NC(=O)Cc1coc2cc(C)ccc12 | 46.8% (active) |
| COc1ccc(C(=O)OCC(=O)NCCCc2ccccc2)cc1OC | 53.5% (active) |
| O=C(COC(=O)/C=C/c1cccs1)NC1CCCCC1 | 87.9% (active) |
| O=C(OCc1cn(-c2ccc(Cl)c(Cl)c2)nn1)c1ccccc1Cl | 43.1% (active) |
| O=C(c1cccnc1)N(c1cc2sc(=O)oc2c2ccccc12)S(=O)(=O)c1ccccc1 | 25% |
| Cc1cccc(/C=N/NC(=O)CNc2cccc3ccccc23)n1 | 30.5% (active) |
| Cc1cc(NC(=O)COC(=O)/C=C/c2ccc(C)o2)no1 | 14.1% |
| COc1cc(C(=O)OCC(=O)NC23CC4CC(CC(C4)C2)C3)cc(OC)c1OC | 67.7% (active) |
| C=CCOc1ccc(/C=C/C(=O)OCC(=O)NC2CCCCCC2)cc1 | 77.1% (active) |
| Cc1cc(C(=O)OCC(=O)Nc2ccc(F)c(F)c2)c(C)o1 | 74.4% (active) |
| CC(C)(C)c1ccc(/C=C2\Oc3c(ccc(O)c3CN3CCN(CCO)CC3)C2=O)cc1 | 66.7% (active) |
| O=C(NNC(=O)c1ccccc1O)c1ccccc1O | 20.3% |
| O=C(COC(=O)C1CC2C=CC1C2)Nc1ccccc1 (stereo not drawn) | 69.6% (active) |
| O=C(COC(=O)c1ccccc1SCC(=O)N1CCCC1)Nc1ccccc1OC(F)F | 25.9% |
| CCOc1ncccc1C(=O)OCC(=O)Nc1cccc(S(=O)(=O)N2CCCCCC2)c1 | 57.6% (active) |
| O=C(Cc1ccc(S(=O)(=O)N2CCOCC2)s1)NCCOc1ccccc1F | 30.5% (active) |
| Cc1ccc(S(=O)(=O)N(C)C)cc1NC(=O)COC(=O)/C=C/c1cccs1 | 51.7% (active) |
| COc1ccc(S(=O)(=O)N2CCOCC2)cc1NC(=O)CC1CC2CCC1C2 (stereo not drawn) | 60.8% (active) |
| O=C(COC(=O)c1cccs1)NCc1cccs1 | 45.9% (active) |
| Cc1c(Cl)cnc(NC(=O)COC(=O)C2CCCC2)c1Cl | 15.8% |
| COc1cccc(C(=O)n2ccc(-c3cccs3)n2)c1 | 11.4% |
| O=[N+]([O-])c1ccc(C=Nc2ccc(Cl)cc2Cl)s1 | 7.11% |
| Cc1ccc(NC(=O)COC(=O)C2CC2)cc1S(=O)(=O)N1CCOCC1 | 61.3% (active) |
| Cn1cccc1C(=O)OCC(=O)c1ccc(Br)s1 | 21% |
| Nc1ccc(C(=O)OCC(=O)NC2CCCc3ccccc32)cc1[N+](=O)[O-] (stereo not drawn) | 52.2% (active) |

| SMILES | inhibition |
| --- | --- |
| Cc1ccc(/C=C/C(=O)OCC(=O)NCc2ccc(Cl)cc2)o1 | 42.2% (active) |
| Clc1ccccc1CSc1nnc(-c2ccco2)c(-c2ccco2)n1 | 16.4% |
| N#Cc1ccccc1Sc1ccccc1C(=O)OCC(=O)NC1CCCCC1 | 21.3% |
| O=C(COC(=O)c1cccc(Cl)c1)NC1CCCCCCC1 | 67.1% (active) |
| Oc1c(Cl)cc(Cl)c(Cl)c1Cc1c(O)c(Cl)cc(Cl)c1Cl | 23.1% |
| COc1ccc(/C=N/N(C)C2=NS(=O)(=O)c3ccccc32)cc1OC | 9.39% |
| CCCCN1Cc2c(nc3cc(-c4ccccc4)[nH]n3c2=O)C1=O | 5.46% |
| Cc1cc(C)cc(NC(=O)COC(=O)c2cc(C)oc2C)c1 | 61.5% (active) |
| CC(=O)c1c(C)[nH]c(C(=O)OCC(=O)NCCC(C)C)c1C | 22.4% |
| COc1cc(/C=C/C(=O)OCC(=O)NCCCc2ccccc2)ccc1O | 35.2% (active) |
| COc1ccc(NC(=O)CC(NC(C)c2ccccc2)C(=O)O)cc1 (stereo not drawn) | 1.53% |
| CCC1OC(c2ccc([N+](=O)[O-])cc2)=Nc2ccccc21 (stereo not drawn) | 13.7% |
| CCS(=O)(=O)c1ccc(O)c(NC(=O)COc2ccc(Cl)cc2)c1 | 60.8% (active) |
| COc1ccccc1Nc1nc(N)nc(CSC(=S)N2CCOCC2)n1 | 26.7% |
| CCc1ccc(C(=O)OCC(=O)NCC(F)(F)F)cc1 | 51.9% (active) |
| CC(C)(C)c1csc(NC2=NS(=O)(=O)c3ccccc32)n1 | 29.4% |
| O=C(COC(=O)c1ccccc1)Nc1cccc(S(=O)(=O)N2CCOCC2)c1 | 33.4% (active) |
| CC(C)CNC(=O)COC(=O)/C=C/c1ccco1 | 70.3% (active) |
| O=C(COC(=O)/C=C/c1cccc(Cl)c1)NCc1cccs1 | 35% (active) |
| NC(=O)Nc1ccc(C(=O)OCC(=O)NC2CCCc3ccccc32)cc1 (stereo not drawn) | 67.4% (active) |
| CC(=O)Nc1ccc(C(=O)OCC(=O)Nc2ccc([N+](=O)[O-])cc2C(F)(F)F)cc1 | 34.5% (active) |
| CC1=NN(c2ccc(Cl)c(C(=O)O)c2)C(=O)/C1=C/c1ccc(-c2ccccc2[N+](=O)[O-])o1 | 27.5% |
| COc1ccccc1CNC(=O)COC(=O)c1cccs1 | 41.8% (active) |
| O=C(O)c1ccccc1N=N/C(=N/Nc1cc(S(=O)(=O)O)ccc1O)c1ccccc1 | 8.84% |
| CCc1ccc(C(=O)OCC(=O)Nc2cccc(S(=O)(=O)NC3=NCCCCC3)c2)cc1 | 51.8% (active) |

| SMILES | inhibition |
| --- | --- |
| CC(C)COC(=O)n1c(=O)oc2ccc(S(=O)(=O)N3CCCCC3)cc21 | 69.2% (active) |
| O=C(COC(=O)C1CCCCC1)Nc1ccc([N+](=O)[O-])cc1 | 40.8% (active) |
| O=c1oc(-c2ccco2)nc2sc3c(c12)CCCCC3 | 34.2% (active) |
| Oc1oc(-c2ccccc2Br)nc1/C=N/c1ccccn1 | 52.6% (active) |
| CC(=O)Nc1ccc(NC(=O)COC(=O)c2ccccc2C(=O)c2ccccc2)cc1 | 18.4% |
| O=C(COC(=O)c1ccccc1Cl)NC1CCCCCCC1 | 70.3% (active) |
| O=C(COC(=O)C12CC3CC(CC(O)(C3)C1)C2)NC12CC3CC(CC(C3)C1)C2 | 77.7% (active) |
| C=CCOc1ccc(/C=C/C(=O)OCC(=O)NC(C)c2ccc(F)cc2)cc1 (stereo not drawn) | 32.5% (active) |
| COc1cccc(NC(=O)COC(=O)/C=C/c2ccco2)c1 | 77.9% (active) |
| Cc1cc(C(=O)NNC(=O)c2ccccc2O)c(C)o1 | 23.2% |
| O=C(COC(=O)/C=C/c1ccc(S(=O)(=O)N2CCCCCC2)cc1)NCc1ccccc1Cl | 24.4% |
| O=C(OCc1nc2ccccc2[nH]1)C1CCCCC1 | 51.7% (active) |
| CS(=O)(=O)c1ccc(Cl)c(NC(=O)COC(=O)c2cccc(S(=O)(=O)N3CCCC3)c2)c1 | 21.3% |
| CC1CC1C(=O)OCC(=O)Nc1cccc(F)c1 (stereo not drawn) | 83.6% (active) |
| CCOC(=O)CCCN1CC(O)=C(c2nc3ccccc3s2)C1=N | 28.1% |
| C/C=C/C=C/C(=O)OCC(=O)Nc1ccc(Cl)cc1 | 82.9% (active) |
| CCC(C)(C)c1ccc(Oc2ccc(NC(=O)COC(=O)C3=COCCO3)cc2)cc1 | 61.5% (active) |
| CCN(CC)c1ccc(C(=O)OCC(=O)c2ccco2)cc1 | 40.6% (active) |
| COc1ccc(/C=C/C(=O)OCC(=O)NCc2cccs2)cc1OC | 56.9% (active) |
| O=C(Nc1nnc(SCc2c(Cl)cccc2Cl)s1)c1cccc([N+](=O)[O-])c1 | 52% (active) |
| COCC1CCN(C(=O)c2ccc3oc(Cc4ccccc4)nc3c2)C1 (stereo not drawn) | 40.8% (active) |
| O=C(COC(=O)c1ccccc1C(=O)c1ccccc1)c1ccco1 | 33.5% (active) |
| O=c1[nH]n(-c2ccc([N+](=O)[O-])cc2)c(=O)c2ccccc12 | 32.6% (active) |
